Assay outcomes (PubChem BioAssay)
NPC1 prom act – NPC1 promoter activation; Huh7 NPC1 promoter luciferase reporter, 24 h; Potency, µM (top dose mostly 9.22 µM), without a hit: at the highest dose activation, hits mostly activators; hit rate 2.4% among 320,000; AID 485313; also: % of control where 0% means no effect; nearly all actives have a fitted effect of over 60% in size
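In 1536-well qHTS, Huh7 cells harboring an NPC1 promoter–luciferase construct received compound for 24 h; activation was quantified by luminescence following luciferase reagent addition.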
FLuc modulator – counter-screen for miR-21 project: firefly luciferase inhibitors or activators. hit rate 6.9% among 360,000. Potency, µM (titrated, usually from 57.5 µM), for inactives: top-dose activity change, negative = inhibition, most hits filed as inhibitors. purified FLuc, Km substrates, luminescence inhibition. P08659;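 also: plate controls were vehicle for no effect and reference inhibitor for full effect; nearly all actives have a fitted effect of over 55% in size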
Target sequence (P08659 whole entry, looked up): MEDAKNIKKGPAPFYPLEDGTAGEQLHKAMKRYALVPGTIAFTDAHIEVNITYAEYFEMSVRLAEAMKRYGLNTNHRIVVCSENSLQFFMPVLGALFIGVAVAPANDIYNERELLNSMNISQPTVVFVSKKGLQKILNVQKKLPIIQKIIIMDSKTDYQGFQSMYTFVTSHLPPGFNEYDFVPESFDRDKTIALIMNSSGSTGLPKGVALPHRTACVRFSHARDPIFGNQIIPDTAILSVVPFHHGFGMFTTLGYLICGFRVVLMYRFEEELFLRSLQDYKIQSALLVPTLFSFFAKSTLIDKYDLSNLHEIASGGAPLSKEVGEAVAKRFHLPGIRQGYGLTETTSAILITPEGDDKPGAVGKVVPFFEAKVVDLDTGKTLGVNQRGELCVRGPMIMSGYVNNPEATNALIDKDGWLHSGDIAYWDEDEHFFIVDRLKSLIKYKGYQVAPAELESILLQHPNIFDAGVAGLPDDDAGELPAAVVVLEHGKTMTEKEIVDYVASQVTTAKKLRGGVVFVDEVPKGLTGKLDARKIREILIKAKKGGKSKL
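Biochemical qHTS of compounds, final roughly 60 µM downward over six points, against 10 nM purified firefly luciferase using Km concentrations of substrates (10 uM D-luciferin, 10 uM ATP) in Tris acetate pH 7.5 buffer; luminescence output.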
p53 reactivator – re-activators of mutant p53; hit rate 0.063% among 320,000; H1299 p53-A138V BP100-luciferase reporter, luminescence, 24 h; Potency, µM (series often up to 92.2 µM), without a hit: top-dose activity change, positive = activation, actives largely listed as activators; also: % of control where 0% means no effect; nearly all actives have a fitted effect of over 45% in size
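p53-null H1299 cells stably carrying temperature-sensitive p53-A138V and a BP100-luciferase reporter were pinned with compounds (4-point, 1:5 series) and held 24 hrs at 37 deg C. Luminescence was read 10 min after detection reagent.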
SMN2 splice up – enhancers of SMN2 splice variant expression | Potency, µM (titrated, usually from 46.1 µM), for the others: at the top dose activity change, positive = activation, usual class: activators | hit rate 2.8% among 210,000 | HEK293 SMN2-luciferase splicing reporter, luminescence, 30-36 h; also: % of control where 0% means no effect; nearly all actives have a fitted effect of over 55% in size
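HEK293 cells carry an SMN2 minigene-luciferase reporter in which exon 7 inclusion puts luciferase in frame. Cells were seeded at 2000 cells/well, attached for 10-12 hours, then exposed to compounds for 30-36 hours at 37C before ONE-Glo luminescence.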
Rab9 prom act – activators of Rab9 promoter | AID 485297 | Potency, µM (series often up to 9.22 µM), for inactives: top-dose activation, negative = inhibition, usual class: activators | hit rate 2.8% among 320,000 | Huh7 Rab9 promoter-luciferase reporter, luminescence, 24 h; also: % of control where 0% means no effect; nearly all actives have a fitted effect of over 60% in size
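Huh7 cells stably carrying Rab9 promoter–luciferase reporter, plated 1500 cells/well, compound added after 2 h and incubated 24 h at 37 °C; luciferase luminescence then read after 10 min with detection reagent.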
ELG1 genotoxic – genotoxicity induction in ELG1-luciferase HEK293T cells | Potency, µM (series often up to 46 µM), for inactives: top-dose activity change, positive = activation, hits mostly activators | HEK293T ELG1-luciferase reporter, luminescence, 16 h | hit rate 1.3% among 330,000; also: % of control where 0% means no effect; nearly all actives have a fitted effect of over 60% in size
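Step 1: seed 2,000 HEK293T ELG1-luciferase cells per well. Step 2: add compound or DMSO, incubate 16 hr at 37 °C. Step 3: ONE-Glo, 30 min at room temperature, read luminescence.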
* marks the source's active call; other numbers are inactive results; ? = inconclusive; . = no result shown; [ ] = another dose, or the depositor's remark. A selection: hits, their analogues and other compounds. The true share with any hit is near 7.4%. Calls follow the shape of the dose curve; as a rule, active = well fitted curve in the direction sought with a large enough effect; inconclusive = small, poorly fitted or top-dose-only effect, or another doubt; inactive = no such curve, though single readings can be large; an effect the other way counts as inactive or inconclusive. Potency is read from the fitted curve at half-maximal effect.

SMILES	NPC1 prom act	FLuc modulator	p53 reactivator	SMN2 splice up	Rab9 prom act	ELG1 genotoxic
O=C(N/N=C/c1ccccc1[N+](=O)[O-])c1ccc2nc[nH]c2c1	?	13µM*	15%	.	2.8µM*	?
COc1ccc(-c2csc(C3=C(O)CN(C(C)C)C3=N)n2)cc1OC	-3%	11µM*	-1%	7%	4%	?
Cc1ccc(CCNC(=O)CCCn2c(=O)c3ccccc3n(Cc3ccccc3C)c2=O)cc1	.	2%	.	6%	.	.
O=C(CSc1nnc(-c2ccco2)o1)c1ccccc1Cl	17%	27µM*	17%	22%	?	15%
Cc1ccc(-c2cc(-c3ccccc3O)nc(N/N=C/c3cccnc3)n2)cc1	17%	?	2%	-12%	25%	-2%
O=C(NCc1nc2ccccc2[nH]1)c1c(F)cccc1F	.	-7%	.	-3%	.	.
COc1ccccc1NC(=O)Nc1ccc(-n2ccc(C(F)(F)F)n2)cc1	?	11µM*	10%	.	2.8µM*	-1%
O=C(Nc1ccc(O)cc1C(=O)O)c1cccc(Br)c1	2%	21µM*	5%	-6%	6%	-1%
Cc1ccc(/C=N/NC(=O)c2ccco2)cc1	1.8µM*	3.8µM*	9%	.	1.4µM*	?
NNC(=O)c1cc2c(ccc3ccccc32)o1	-2%	-18%	8%	-3%	-2%	0%
Cc1ccc(Nc2nnc(-c3ccccc3N)o2)cc1C	3.5µM*	2.7µM*	12%	.	3.5µM*	?
COc1ccc(C2CC2C(=O)c2ccccn2)cc1 (centres undefined)	?	17µM*	?	12%	?	6%
COc1cc(C)ccc1OCCCCOc1ccccc1C(C)=O	1%	?	7%	-45%	-5%	6%
CCOc1ccc(N2CC(=O)N(c3ccc(OCC)cc3)CC2=O)cc1	-3%	-8%	-2%	-11%	0%	1%
C[C@@H](CCc1ccccc1)NC[C@H](O)c1ccc(O)c(C(N)=O)c1	.	.	.	0%[20.6 µM]	.	.
COc1ccc(OCC(=O)N/N=C/C=C/c2ccccc2)cc1	1%	4.8µM*	15%	9%	-4%	7%
CC(C)CC(=O)Nc1ccc2nn(-c3ccccc3)nc2c1	1.6µM*	2.7µM*	?	6.3µM*	1.6µM*	?
c1ccc2nc(-c3nccs3)ccc2c1	24%	13µM*	?	17%	?	?
O=C(Nc1nnc(-c2ccc(Cl)cc2)o1)C1CCCCC1	22%	-18%	7%	.	25%	3%
CCOc1ccc(CNC(=O)CCCn2ccc3cc(S(=O)(=O)N4CCCC4)ccc32)cc1	-1%	17µM*	-2%	.	-9%	-12%
CCN(CC)c1nc(C)nc2c1cnn2CCc1ccccc1	?	19µM*	27%	22µM*	?	12µM*
O=C(c1cc(COc2ccc(F)c(F)c2)on1)N1CCSCC1	?	17µM*	17%	.	?	?
Clc1ccc(C2=Nn3c(nnc3-c3cc(-c4ccccc4)n[nH]3)SC2)cc1	8%	-4%	-7%	21%	-10%	-25%
CC(=O)NC(Cc1c[nH]c2ccccc12)C(=O)OCC(=O)Nc1ccc2c(c1)OCO2 (centres undefined)	0%	2%	12%	-8%	12%	2%
Cc1ccc(C(=O)Nc2nnn(C)n2)cc1	29%	17µM*	19%	?	?	?
CCN(c1ccccc1)S(=O)(=O)c1ccc(NC(=O)c2cc(=O)c3cc(C)cc(C)c3o2)cc1	.	4%	.	-4%	.	.
CC(C)(C)c1ccc(-c2nc3cc(N)ccc3o2)cc1	0.32µM*	0.43µM*	.	.	0.63µM*	1.3µM*
Cc1nc2oc3ccccc3c(=O)c2cc1C(=O)O	2%	-15%	6%	.	-2%[1.84 µM]	8%
O=C(NC1CCCCCC1)c1ccc(CS(=O)c2cccc(Cl)c2)o1 (centres undefined)	.	-6%	.	.	.	.
